# Results taken from PubChem BioAssay AID2283170 (EPA ToxCast).
# Inconclusive results are not listed. Activity calls are given as the source filed them. How the source made its calls: active means hit-call score of the fitted dose curve at least 0.9, where 1 is the maximum; inconclusive means response in the unintended direction; inactive means score below 0.9.
# Target: human Lymphocyte-cell Factor Kinase (Lck), LCK (gene 3932) (UniProt P06239)
# Assay: NVS_ENZ_hLck: NovaScreen (NVS) Enzymatic Assay for human Lymphocyte-cell Factor Kinase (Lck)
# Procedure: NVS_ENZ_hLck is a biochemical, single-readout assay that uses extracted gene-proteins in a cell-free assay. Measurements were taken 1 hour after chemical dosing in a 384-well plate.NVS_ENZ_hLck is one of one assay component(s) measured or calculated from the NVS_ENZ_hLck assay. It is designed to make measurements of enzyme activity, a form of enzyme reporter, as detected with fluorescence intensity signals by Fluorescence and electrophoretic mobility shift technology.Data from the assay component NVS_ENZ_hLck was analyzed into 1 assay endpoint. This assay endpoint, NVS_ENZ_hLck, was analyzed in the positive analysis fitting direction relative to DMSO as the negative control and baseline of activity. Using a type of enzyme reporter, loss-of-signal activity can be used to understand changes in the enzymatic activity as they relate to the gene LCK. Furthermore, this assay endpoint can be referred to as a primary readout, because this assay has produced […] where this one serves a enzymatic activity function. To generalize the intended target to other relatable targets, this assay endpoint is annotated to the kinase intended target family, where the subfamily is non-receptor tyrosine kinase.
# Binding assays used specific radioligands (tritiated, iodinated) with non-radioactive competitive displacement ligands in agonist or antagonist protocols (as indicated) and various reference compounds and inhibitors to titrate specific binding to receptors and transporters. Most enzyme assays (CYPs, kinases, phosphatases, proteases, HDACs) used recombinant protein and specific substrates (fluorescence mostly, some colorimetric and radioactive) and inhibitors, followed by a biochemical separation of substrate and product. All assays for the biochemical HTS were initially run in duplicate at a single concentration (10 uM for CYP450 assays and 25 uM for all others). Assay-chemical combinations meeting a pre-defined threshold (e.g., 30% inhibition and other criteria defined below) were then run in singleton concentration-response format with maximum concentration of 20 uM for CYPs and 50 uM for all others. Each assay was run with positive and negative controls, and concurrent controls on every plate. The follow-up (secondary) screen tested active chemical-pairs in concentration series, as well as a few additional assays not tested in the primary screen, some selected negative inactives, and several cases re-run in the concentration series for confirmatory purposes.
# human Lymphocyte-cell Factor Kinase (Lck), LCK (gene 3932), sequence (P06239 whole entry, looked up): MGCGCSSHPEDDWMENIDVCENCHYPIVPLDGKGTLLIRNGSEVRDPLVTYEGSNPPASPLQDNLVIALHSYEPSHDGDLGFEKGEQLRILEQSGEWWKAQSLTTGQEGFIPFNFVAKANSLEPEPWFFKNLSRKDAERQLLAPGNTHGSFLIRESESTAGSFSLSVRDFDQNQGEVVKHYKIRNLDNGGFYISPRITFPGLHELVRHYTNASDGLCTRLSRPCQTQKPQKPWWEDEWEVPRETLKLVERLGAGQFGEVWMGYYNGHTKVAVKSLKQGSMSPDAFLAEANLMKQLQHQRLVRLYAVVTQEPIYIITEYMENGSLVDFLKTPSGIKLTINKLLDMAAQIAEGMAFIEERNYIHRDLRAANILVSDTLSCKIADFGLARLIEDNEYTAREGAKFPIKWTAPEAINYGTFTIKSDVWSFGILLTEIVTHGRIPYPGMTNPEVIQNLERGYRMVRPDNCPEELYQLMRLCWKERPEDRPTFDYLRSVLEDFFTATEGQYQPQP
Compound,AC50,outcome
CC[C@H](C)[C@H]1O[C@]2(C=C[C@@H]1C)C[C@@H]1C[C@@H](C/C=C(\C)[C@@H](O[C@H]3C[C@H](OC)[C@@H](O[C@H]4C[C@H](OC)[C@@H](NC)[C@H](C)O4)[C@H](C)O3)[C@@H](C)/C=C/C=C3\CO[C@@H]4[C@H](O)C(C)=C[C@@H](C(=O)O1)[C@]34O)O2,36 µM (active),–
O=C(Nc1ccccc1)Nc1cnns1,–,inactive
S=C1NCCN1,–,inactive
O=C(O)C(F)(F)C(F)(F)C(F)(F)C(F)(F)C(F)(F)C(F)(F)C(F)(F)F,–,inactive
Cc1cnc(C2=NC(C)(C(C)C)C(=O)N2)c(C(=O)O)c1 (stereo not drawn),–,inactive
CNC(=S)S,–,inactive
O=S(=O)(O)C(F)(F)C(F)(F)C(F)(F)C(F)(F)C(F)(F)C(F)(F)C(F)(F)C(F)(F)F,43.9 µM (active),–
C=CCC1=C(C)[C@@H](OC(=O)[C@@H]2[C@@H](C=C(C)C)C2(C)C)CC1=O,–,inactive
